Unmarked numbers belong to inactive results. The list shows a part of the results. Activity calls are given as the source filed them.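 How the source made its calls, unless noted: active means activation above a set limit carried over from the earlier primary STAT1 screen (cut at about 140% in these data); inactive means the rest.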
Tests used:
[1] = STAT1 signaling activators, confirmation, cell-based, HTS, luciferase reporter (AID 1262); conditions: NIH 3T3 STAT1-luciferase reporter, IFN-gamma potentiation, luminescence; at 5.7 µM; active compounds read high; 100% = IFN-gamma EC80 alone, no compound;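 further: simple ratio to median IFN-gamma plus DMSO wells so 0% means no light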
[2] = NF-kB reporter activators, TNF-alpha stimulated, counter-screen for STAT1 activator project, cell-based, HEK293T, luciferase luminescence (AID 1306;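 active means activation above the mean of solvent-only control wells plus 3 SD, set per campaign, cut at about 130% in these data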;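 further: TNF-alpha given at a submaximal dose yielding about 80% of full reporter signal; values are well signal over median control so 100% means no change and 0% no light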); conditions: at 5.7 µM, active compounds read high, 100% = TNF-alpha with vehicle only
[3] = target: Signal transducer and activator of transcription 3 (Homo sapiens) (UniProt P40763); assay: STAT3 reporter activation by STAT1 hits, confirmation, counter-screen for STAT1 activator project, U3A cells, luciferase, luminescence (AID 1316;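 active means activation above the solvent-only control well mean plus 3 SD, set per plate batch, cut at about 110% in these data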;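 further: 0% = no luminescence and 100% = median IL-6 plus DMSO wells; higher means more STAT3 reporter activation so hits are non-selective activators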); conditions: IL-6, luminescence, at 5.7 µM, active compounds read high, 100 = IL-6 alone, no compound effect, cells lack STAT1
[4] = system: DAF-12 nuclear receptor (Heterodera glycines), GAL4-LBD fusion; assay: H. glycines DAF-12 receptor agonists, confirmation, cell-based, luminescence, HEK293, GAL4-LBD fusion (AID 743050;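 active means mean activation over triplicate wells above the hit cutoff derived from the earlier primary screen, cut at about 11% in these data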;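 further: 0% = DMSO low control and 100% = 2 mM sodium butyrate high control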); conditions: HEK293 GAL4-hgDAF12 luciferase reporter, agonist mode; at 6.8 µM; active compounds read high; percent of butyrate response
[5] = target: Oxysterols receptor LXR-beta (Homo sapiens) (UniProt P55055); assay: LXR agonists, Gal4 luciferase reporter, confirmation, counter-screen for hgDAF-12 agonist project, cell-based, luminescence, HEK293, H. glycines campaign (AID 743051;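 active means mean activation of the triplicate above a set limit carried over from the primary screen, none filed active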); conditions: 24 h, at 6.8 µM, active compounds read high
[6] = target: Oxysterols receptor LXR-beta (Homo sapiens) (UniProt P55055); assay: LXR agonists, Gal4 luciferase reporter, confirmation, counter-screen for hcDAF-12 agonist project, cell-based, luminescence, HEK293, H. contortus campaign (AID 743027;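 active means mean percent activation of the reporter above a cutoff set as the average over tested compounds plus their standard deviation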); conditions: HEK293 Gal4-LXR tk-luc reporter, 24 h, at 6.8 µM, active compounds read high, normalized: DMSO 0%, positive control 100%
[7] = system: Nuclear hormone receptor DAF-12 (Haemonchus contortus); assay: H. contortus DAF-12 receptor agonists, confirmation, cell-based, luminescence, HEK293, lit1-tk-luc, triplicate (AID 743032;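 active means mean activation across triplicate tests above the threshold derived from the earlier primary screen, cut at about 5.5% in these data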;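 further: 0% = DMSO only wells and 100% = 3 µM Δ7-dafachronic acid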); conditions: HEK293 hcDAF-12 lit1-tk-luc reporter, at 6.8 µM, active compounds read high, % of Δ7-dafachronic acid response
[8] = target: Insulin-degrading enzyme (Homo sapiens) (UniProt P14735); assay: human IDE inhibitors in live cells, confirmation, fluorescence polarization, HEK cells, FAbetaB substrate (AID 435028;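 active means mean inhibition across triplicate wells above the cutoff set by the earlier primary insulin-degrading enzyme screen, cut at about 16% in these data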;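 further: 0% = DMSO wells and 100% = 60 µM reference IDE inhibitor Ii1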); conditions: FAbetaB cleavage, at 5.59 µM, active compounds read high
[9] = cytotoxicity in HEK cells, cytotoxicity control for IDE inhibitor project, cell-based, luminescence (AID 449730; in the data active means inhibition above about 22%;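 further: 0% = vehicle wells and 100% = reference cytotoxic drug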); conditions: HEK293 cytotoxicity, ATP luminescence; at 5.59 µM; active compounds read high
[10] = growth loss of phage-infected E. coli expressing H. pylori AddAB, confirmation, AddAB inhibitor project, absorbance, E. coli V3065, T4 phage, triplicate (AID 488942;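 active means mean inhibition above a set limit taken from the earlier primary screen, cut at about 13% in these data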;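 further: higher means less bacterial growth since AddAB block lets phage replicate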); conditions: OD, at 11.9 µM, active compounds read high, T4 phage with gene 2 nonsense mutations
[11] = growth loss of RecBCD+ E. coli with mutant T4 phage, counter-screen for AddAB inhibitor project, absorbance, V66 E. coli (AID 488955;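 active means mean inhibition above the mean of solvent-only control wells plus 3 SD, cut at about 4% in these data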;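 further: optical density read after an 18 h incubation at 37 °C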); conditions: OD growth, at 11.9 µM, active compounds read high
[12] = bacterial viability inhibition counter-screen, confirmation, counter-screen for AddAB inhibitor project, absorbance (AID 488956; in the data active means inhibition above about 25%); conditions: absorbance (AddAB counterscreen), at 11.9 µM, active compounds read high
[13] = KLF5 expression inhibitors, confirmation, DLD-1 cells, luminescence (AID 1834;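 active means inhibition above a set limit taken from the earlier primary screen, cut at about 63% in these data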;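 further: 0% = DMSO wells and 100% = LY294002 at 200 µM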); conditions: DLD-1 KLF5 promoter firefly luciferase reporter, at 4 µM, active compounds read high
[14] = cytotoxicity in rat IEC-6 cells, cytotoxicity control for KLF5 inhibitor project, cell-based, luminescence, triplicate (AID 1905; in the data active means inhibition above about 23%;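 further: cells exposed to compounds for 48 hours before viability read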); conditions: IEC-6 rat intestinal cells, viability luminescence; at 4 µM; active compounds read high
[15] = STAT3 reporter inhibitors, retest of hits, confirmation, U3A cells, luciferase, luminescence (AID 1265;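 active means inhibition above the hit cutoff computed for the primary STAT3 screen, cut at about 44% in these data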;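 further: 0% = IL-6 plus DMSO and 100% = IL-6 plus nifuroxazide control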); conditions: IL-6 STAT3 luciferase reporter, at 5.7 µM, active compounds read high, cell line lacks STAT1
[16] = NF-kB reporter inhibitors in human cells, confirmation, counter-screen for STAT3 inhibitor project, cell-based, HEK293T, luciferase, TNF-alpha stimulus (AID 1308;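 active means inhibition above the mean of solvent-only control wells plus 3 SD, cutoff set per campaign, cut at about 13% in these data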;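 further: 0% = TNF-alpha with DMSO and 100% = TNF-alpha with MG high control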); conditions: TNF-alpha induced, at 5.7 µM, active compounds read high
[17] = STAT1 reporter inhibitors, IFN-gamma induced, confirmation, counter-screen for STAT3 inhibitor project, cell-based, NIH 3T3, luciferase luminescence (AID 1317;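 active means inhibition above the mean plus 3 SD of solvent-only control wells, limit set per screening run, cut at about 16% in these data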;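 further: 0% = DMSO with IFN-gamma and 100% = nifuroxazide control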); conditions: NIH 3T3 STAT1-luciferase reporter, at 5.7 µM, active compounds read high
[18] = target: Nuclear receptor coactivator 3 (Homo sapiens) (UniProt Q9Y6Q9); assay: SRC3 coactivator transcriptional activity inhibitors, confirmation, cell-based, luminescence, quadruplicate (AID 588792;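 active means mean inhibition over 43.08%, the solvent-only control mean plus 3 SD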;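 further: 0% = DMSO treated cells and 100% = gossypol at 36 µM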); conditions: HEK293 GAL4-SRC3 luciferase reporter, at 3.6 µM, active compounds read high
[19] = system: transactivating tegument protein VP16 (Human herpesvirus 1), Gal4-VP16 luciferase reporter; assay: VP16 transactivation inhibitors, counter-screen for SRC3 inhibitor project, cell-based, luminescence, high throughput (AID 588794; in the data active means inhibition above about 30%); conditions: mammalian cells, VP16-driven luciferase reporter luminescence; at 3.6 µM; active compounds read high
[20] = target: Photoreceptor-specific nuclear receptor (Homo sapiens) (UniProt Q9Y5X4); assay: NR2E3 agonist confirmation in cells, cell-based, luminescence, CHO-S two-hybrid (AID 624378;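 active means average inhibition above a cutoff equal to the mean inhibition of all tested compounds plus one SD, cut at about 70% in these data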;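 further: 0% = DMSO in NR2E3 cells and 100% = DMSO in cells lacking NR2E3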); conditions: CHO-S mammalian two-hybrid NR2E3-NCOR, luciferase luminescence; at 3.98 µM; active compounds read high
[21] = GAL4-VP16 reporter modulators, confirmation, counter-screen for NR2E3 agonist project, cell-based, luminescence, CHO-S, high throughput (AID 624379;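 active means mean inhibition above a cutoff equal to the average over all tested compounds plus one standard deviation, cut at about 70% in these data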;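 further: 0% = DMSO with VP16-transfected cells and 100% = DMSO with cells lacking VP16; higher means less reporter light so more repression of VP16 activity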); conditions: CHO-S GAL4-VP16 luciferase reporter, at 3.98 µM, active compounds read high
[22] = StAR promoter reporter inhibitors, counter-screen for LRH-1 inverse agonist project, cell-based, luminescence, high throughput (AID 651611; in the data active means inhibition above about 28%); conditions: StAR promoter luciferase reporter counterscreen, at 3.6 µM, active compounds read high
[23] = target: Nuclear receptor subfamily 5 group A member 2 (Homo sapiens) (UniProt O00482); assay: LRH-1 (NR5A2) inverse agonists, retest, confirmation, cell-based, luminescence (AID 651613; in the data active means inhibition above about 42%;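 further: HEK293T cells co-transfected with LRH-1 and StAR promoter luciferase reporter; 0% = vehicle wells and 100% = parental cells lacking receptor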); conditions: cell-based LRH-1 luciferase reporter, inverse agonism; at 3.6 µM; active compounds read high
[24] = target: Steroidogenic factor 1 (Homo sapiens) (UniProt Q13285); assay: SF1 (NR5A1) inverse agonists, counter-screen for LRH-1 inverse agonist project, cell-based, luminescence, high throughput (AID 651614; in the data active means inhibition above about 44%;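 further: cells cotransfected with StAR promoter reporter and SF1 expression vector; 0% = vehicle on cells with receptor and 100% = vehicle on cells lacking receptor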); conditions: cell-based SF1 luciferase reporter, at 3.6 µM, active compounds read high
[25] = VP16 transactivation reporter inhibitors, counter-screen for LRH-1 inverse agonist project, cell-based, luminescence, high throughput (AID 651615; in the data active means inhibition above about 33%); conditions: Gal4-VP16 luciferase reporter cells, at 3.6 µM, active compounds read high

Chain of Oxysterols receptor LXR-beta (Homo sapiens) (P55055 whole entry, looked up, the tested form may be a part): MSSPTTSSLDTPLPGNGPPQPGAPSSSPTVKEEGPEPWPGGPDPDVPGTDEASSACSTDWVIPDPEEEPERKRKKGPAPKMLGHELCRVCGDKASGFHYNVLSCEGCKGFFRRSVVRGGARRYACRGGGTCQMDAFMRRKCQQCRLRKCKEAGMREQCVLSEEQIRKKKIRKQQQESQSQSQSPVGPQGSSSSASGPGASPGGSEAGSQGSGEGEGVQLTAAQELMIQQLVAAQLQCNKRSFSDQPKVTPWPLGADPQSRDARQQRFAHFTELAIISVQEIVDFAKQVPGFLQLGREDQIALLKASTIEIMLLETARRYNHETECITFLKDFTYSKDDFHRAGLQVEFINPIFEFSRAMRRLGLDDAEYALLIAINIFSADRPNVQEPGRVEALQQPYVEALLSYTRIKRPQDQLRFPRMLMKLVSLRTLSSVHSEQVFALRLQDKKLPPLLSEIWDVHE
Chain of Nuclear receptor subfamily 5 group A member 2 (Homo sapiens) (O00482 whole entry, looked up): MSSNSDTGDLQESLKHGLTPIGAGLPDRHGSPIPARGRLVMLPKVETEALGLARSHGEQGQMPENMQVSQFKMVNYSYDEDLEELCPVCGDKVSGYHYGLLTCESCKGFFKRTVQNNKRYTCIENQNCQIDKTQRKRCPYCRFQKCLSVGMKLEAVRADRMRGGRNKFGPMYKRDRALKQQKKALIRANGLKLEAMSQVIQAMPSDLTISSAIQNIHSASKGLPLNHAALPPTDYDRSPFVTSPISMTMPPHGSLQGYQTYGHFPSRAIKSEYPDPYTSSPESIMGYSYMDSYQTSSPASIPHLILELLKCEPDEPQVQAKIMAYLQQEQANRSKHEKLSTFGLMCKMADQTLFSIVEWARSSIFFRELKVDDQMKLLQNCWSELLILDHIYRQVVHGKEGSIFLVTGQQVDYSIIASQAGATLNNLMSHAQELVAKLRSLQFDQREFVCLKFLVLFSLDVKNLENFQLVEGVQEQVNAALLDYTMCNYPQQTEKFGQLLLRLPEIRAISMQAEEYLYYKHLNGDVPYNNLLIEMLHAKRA
Chain of Insulin-degrading enzyme (Homo sapiens) (P14735 whole entry, looked up): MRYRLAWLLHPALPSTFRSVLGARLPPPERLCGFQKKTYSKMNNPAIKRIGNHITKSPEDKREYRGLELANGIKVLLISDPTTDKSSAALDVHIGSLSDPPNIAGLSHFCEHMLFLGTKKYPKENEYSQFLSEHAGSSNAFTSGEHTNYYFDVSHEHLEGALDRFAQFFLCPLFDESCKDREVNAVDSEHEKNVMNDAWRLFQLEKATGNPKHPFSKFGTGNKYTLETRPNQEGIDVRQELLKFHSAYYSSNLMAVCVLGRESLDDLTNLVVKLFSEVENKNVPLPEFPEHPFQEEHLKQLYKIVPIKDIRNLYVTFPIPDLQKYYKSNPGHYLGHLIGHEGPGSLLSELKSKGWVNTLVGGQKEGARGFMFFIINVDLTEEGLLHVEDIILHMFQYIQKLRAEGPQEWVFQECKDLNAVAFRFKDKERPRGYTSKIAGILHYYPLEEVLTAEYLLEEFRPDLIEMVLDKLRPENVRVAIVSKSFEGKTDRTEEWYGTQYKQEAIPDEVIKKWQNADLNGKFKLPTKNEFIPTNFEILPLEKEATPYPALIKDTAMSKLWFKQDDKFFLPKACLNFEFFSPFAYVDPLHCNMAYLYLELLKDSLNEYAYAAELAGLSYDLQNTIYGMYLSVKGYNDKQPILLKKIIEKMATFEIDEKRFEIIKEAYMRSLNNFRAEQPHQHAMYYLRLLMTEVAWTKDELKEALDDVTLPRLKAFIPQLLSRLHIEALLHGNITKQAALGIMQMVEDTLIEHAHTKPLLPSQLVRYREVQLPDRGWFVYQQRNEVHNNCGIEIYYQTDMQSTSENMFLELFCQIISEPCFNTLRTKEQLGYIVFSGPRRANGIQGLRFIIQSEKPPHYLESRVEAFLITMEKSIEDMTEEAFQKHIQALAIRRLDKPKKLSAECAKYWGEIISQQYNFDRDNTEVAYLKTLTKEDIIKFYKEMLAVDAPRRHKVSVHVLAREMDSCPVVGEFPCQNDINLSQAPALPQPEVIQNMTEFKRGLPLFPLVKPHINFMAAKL
Chain of Steroidogenic factor 1 (Homo sapiens) (Q13285 whole entry, looked up, the tested form may be a part): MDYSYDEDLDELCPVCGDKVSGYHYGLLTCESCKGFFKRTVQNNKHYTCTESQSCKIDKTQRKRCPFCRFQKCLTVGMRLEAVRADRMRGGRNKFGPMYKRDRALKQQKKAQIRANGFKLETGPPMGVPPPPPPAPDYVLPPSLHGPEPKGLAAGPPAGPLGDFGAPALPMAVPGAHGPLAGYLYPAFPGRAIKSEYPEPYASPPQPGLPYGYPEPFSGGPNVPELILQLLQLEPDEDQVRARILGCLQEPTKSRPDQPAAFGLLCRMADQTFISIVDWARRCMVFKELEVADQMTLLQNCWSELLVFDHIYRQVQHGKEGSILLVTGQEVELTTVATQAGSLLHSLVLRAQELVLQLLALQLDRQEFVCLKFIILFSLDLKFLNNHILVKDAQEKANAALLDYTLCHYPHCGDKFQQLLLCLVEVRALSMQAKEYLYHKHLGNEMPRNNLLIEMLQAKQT
Chain of Nuclear receptor coactivator 3 (Homo sapiens) (Q9Y6Q9 whole entry, looked up, the tested form may be a part): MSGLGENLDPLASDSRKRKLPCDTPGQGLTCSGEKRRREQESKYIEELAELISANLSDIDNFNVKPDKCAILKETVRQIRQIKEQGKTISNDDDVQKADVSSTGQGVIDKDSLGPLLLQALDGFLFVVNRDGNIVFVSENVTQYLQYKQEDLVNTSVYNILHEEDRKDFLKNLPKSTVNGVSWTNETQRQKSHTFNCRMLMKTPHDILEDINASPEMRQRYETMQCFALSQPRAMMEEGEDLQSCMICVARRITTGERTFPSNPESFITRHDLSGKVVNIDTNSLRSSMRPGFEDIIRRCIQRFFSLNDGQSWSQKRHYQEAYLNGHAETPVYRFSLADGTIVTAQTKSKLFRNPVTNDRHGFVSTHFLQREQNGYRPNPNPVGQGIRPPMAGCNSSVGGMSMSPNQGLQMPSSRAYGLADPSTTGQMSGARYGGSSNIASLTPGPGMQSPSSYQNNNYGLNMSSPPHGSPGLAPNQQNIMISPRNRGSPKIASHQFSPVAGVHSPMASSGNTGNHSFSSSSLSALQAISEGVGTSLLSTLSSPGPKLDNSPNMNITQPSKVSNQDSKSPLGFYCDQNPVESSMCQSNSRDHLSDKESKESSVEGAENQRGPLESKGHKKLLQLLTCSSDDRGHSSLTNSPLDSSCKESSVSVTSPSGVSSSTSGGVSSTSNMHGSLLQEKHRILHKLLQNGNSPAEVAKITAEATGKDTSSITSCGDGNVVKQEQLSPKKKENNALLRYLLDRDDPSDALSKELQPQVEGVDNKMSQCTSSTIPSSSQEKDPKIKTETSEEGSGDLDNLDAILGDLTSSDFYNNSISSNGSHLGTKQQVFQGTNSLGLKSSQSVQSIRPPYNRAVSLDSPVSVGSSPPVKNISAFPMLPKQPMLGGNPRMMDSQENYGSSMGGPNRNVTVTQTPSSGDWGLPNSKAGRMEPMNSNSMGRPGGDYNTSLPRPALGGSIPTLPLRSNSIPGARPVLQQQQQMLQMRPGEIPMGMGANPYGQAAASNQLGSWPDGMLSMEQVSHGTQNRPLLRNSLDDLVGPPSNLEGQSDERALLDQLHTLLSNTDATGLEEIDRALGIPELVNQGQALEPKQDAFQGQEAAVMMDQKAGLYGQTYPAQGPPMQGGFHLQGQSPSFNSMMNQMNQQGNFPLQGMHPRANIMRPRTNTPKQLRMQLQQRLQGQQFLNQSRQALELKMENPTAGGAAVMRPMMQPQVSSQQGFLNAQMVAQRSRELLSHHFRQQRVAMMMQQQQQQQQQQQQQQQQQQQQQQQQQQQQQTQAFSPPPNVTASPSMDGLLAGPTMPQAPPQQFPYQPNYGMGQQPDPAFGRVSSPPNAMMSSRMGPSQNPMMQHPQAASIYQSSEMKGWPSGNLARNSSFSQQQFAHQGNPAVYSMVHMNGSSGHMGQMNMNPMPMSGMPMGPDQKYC
Chain of Photoreceptor-specific nuclear receptor (Homo sapiens) (Q9Y5X4 whole entry, looked up, the tested form may be a part): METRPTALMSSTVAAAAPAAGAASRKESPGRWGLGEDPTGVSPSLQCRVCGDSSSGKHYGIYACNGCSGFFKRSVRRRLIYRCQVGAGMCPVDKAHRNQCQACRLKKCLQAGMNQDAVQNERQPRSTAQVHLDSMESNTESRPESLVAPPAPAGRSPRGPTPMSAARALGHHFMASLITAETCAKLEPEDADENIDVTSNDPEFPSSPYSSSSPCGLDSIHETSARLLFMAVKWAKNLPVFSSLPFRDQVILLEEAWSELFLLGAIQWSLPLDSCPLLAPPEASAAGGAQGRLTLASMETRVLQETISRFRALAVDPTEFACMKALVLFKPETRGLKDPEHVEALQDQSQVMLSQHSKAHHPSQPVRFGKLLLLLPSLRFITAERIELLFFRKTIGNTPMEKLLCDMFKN

For `O=C(NCCCn1ccnc1)c1cc(-c2ccccc2)on1`, the activation (% of control) [1] was 173% (active), the activation (% of control) [2] was 165% (active) and the activation (% of control) [3] was 132% (active). For the same compound, the activation [4] was 57.6% (active) and the activation [5] was 0.27%.
For `Cc1cc(C)c2nc(NC(=O)C3CCCO3)sc2c1` (stereo not given), the activation (% of control) [1] was 209% (active), the activation (% of control) [2] was 138% (active) and the activation (% of control) [3] was 195% (active). For the same compound, the activation [6] was 1.55% and the activation [7] was 6.1% (active).
In the case of `Cc1nn(-c2ccc([N+](=O)[O-])cc2)c(N)c1-c1ccccc1`, the activation (% of control) [1] is reported as 207% (active), the activation (% of control) [2] is reported as 145% (active) and the activation (% of control) [3] is reported as 126% (active). The activation [4] was 16.4% (active) and the activation [5] was 0.83%.
For `O=C(Nc1ccc2c(c1)CCC2)c1ccc(Br)s1`, the activation (% of control) [1] was 236% (active), the activation (% of control) [2] was 137% (active) and the activation (% of control) [3] was 114% (active). The activation [6] was 2.03%, the activation [7] was 7.91% (active) and the activation [4] was 24.6% (active). It also gave an activation [5] of 1.14%.
With `CN1C(=O)/C(=C/C=C2\SCCN2C)OC1=S` the activation (% of control) [1] was 175% (active), the activation (% of control) [2] was 132% and the activation (% of control) [3] was 118% (active). The inhibition [8] was 86.5% (active) and the inhibition [9] was 9.01%.
In the case of `CCn1c(/C=C/c2ccc([N+](=O)[O-])o2)nc2ccccc2c1=O`, the activation (% of control) [1] is reported as 125%, the activation (% of control) [2] is reported as 156% (active) and the activation (% of control) [3] is reported as 102%. For the same compound, the inhibition [10] was 92.8% (active), the inhibition [11] was 12.8% (active) and the inhibition [12] was 42.1% (active).
For `O=C(c1cc(-c2cccs2)on1)N1CCCCC1`, the activation (% of control) [1] was 184% (active), the activation (% of control) [2] was 125% and the activation (% of control) [3] was 105%.
For `CCNc1nc(-c2cc3ccccc3o2)cs1`, the activation (% of control) [1] was 131% (active), the activation (% of control) [2] was 121% and the activation (% of control) [3] was 103%. For the same compound, the activation [6] was 2.08% and the activation [7] was 8.18% (active).
With `Cc1noc(C)c1/C=N/Nc1ccc2ccccc2n1` the activation (% of control) [1] was 235% (active), the activation (% of control) [2] was 141% (active) and the activation (% of control) [3] was 149% (active). For the same compound, the activation [6] was 1.54% and the activation [7] was 15.2% (active).
For `COc1ccc(/C=N/Nc2nc3ccccc3c(=O)[nH]2)cc1`, the activation (% of control) [1] was 169% (active), the activation (% of control) [2] was 119% and the activation (% of control) [3] was 102%.
With `COc1ccc(CS(=O)/C(Cl)=C(/Cl)C(=O)Nc2ccc(OC)nc2)cc1` (stereo not given) the activation (% of control) [1] was 335% (active), the activation (% of control) [2] was 67.4% and the activation (% of control) [3] was 105%. For the same compound, the inhibition [13] was 97% (active) and the inhibition [14] was 63.7% (active).
In the case of `Nc1ncc(-c2cc3ccccc3oc2=O)s1`, the activation (% of control) [1] is reported as 184% (active), the activation (% of control) [2] is reported as 124% and the activation (% of control) [3] is reported as 110%.
With `COc1cc(N=Cc2c(O)[nH]c3ccccc23)cc(OC)c1OC` the inhibition [15] was 49.1% (active), the inhibition [16] was 27% (active) and the inhibition [17] was -12%. The inhibition [13] was 76.8% (active), the inhibition [14] was 19.1% and the inhibition [18] was 28.2%. The inhibition [19] was 1.5%, the inhibition [20] was 73.8% (active) and the inhibition [21] was 58.7%. The inhibition [22] was 61.7% (active), the inhibition [23] was 54.4% (active) and the inhibition [24] was 69.2% (active). The inhibition [25] was 25.2%.

— PubChem BioAssay
